Assay results taken from PubChem BioAssay (NCATS).
Inconclusive results are not listed. Values without a mark were called inactive. Activity calls are given as the source filed them. The call rests on the fitted dose curve; in most records, active means well fitted curve in the direction sought with a large enough effect; inconclusive means small, poorly fitted or top-dose-only effect, or another doubt; inactive means no such curve, though single readings can be large; an effect the other way counts as inactive or inconclusive. Bridge positions count the residues as written; N and C are the ends. Square brackets hold non-standard residues; d marks the D form. Side chains are listed from the residue outwards. Peptide text beside a SMILES is read from it. * marks the point of attachment. Phg(4-OMe) = COc1ccc([C@H](N)C(=O)O)cc1; d(aIle) = CC[C@H](C)[C@@H](N)C(=O)O; d(aThr) = C[C@@H](O)[C@@H](N)C(=O)O; NMeF = CN[C@@H](Cc1ccccc1)C(=O)O; Isobutyryl = CC(C)C(=O)*

What follows are molecules tested against Nuclear receptor subfamily 1 group I member 3 (Homo sapiens) (UniProt Q14994) (assay: qHTS for Constitutive Androstane Receptor (CAR) Antagonist screened against the NCATS CANVASS Library (AID 1347372;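 further: cells stimulated with 50 nM CITCO agonist so inhibition reflects antagonism; on the % scale 0 is the no-effect control and ±100 the full control effect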)). Settings: HepG2-hCAR-CYP2B6 luciferase, CITCO-stimulated antagonist mode; series mostly up to 46.1 µM; activity change, negative = inhibition: at the top concentration.
How it was run: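 Antagonist mode: compound added alongside 50 nM CITCO to HepG2-hCAR-CYP2B6 reporter cells, 24hr at 37C. Viability by CellTiter-Fluor fluorescence, then CAR-driven luciferase by ONE-Glo luminescence.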

Nuclear receptor subfamily 1 group I member 3 (Homo sapiens), sequence (Q14994 whole entry, looked up): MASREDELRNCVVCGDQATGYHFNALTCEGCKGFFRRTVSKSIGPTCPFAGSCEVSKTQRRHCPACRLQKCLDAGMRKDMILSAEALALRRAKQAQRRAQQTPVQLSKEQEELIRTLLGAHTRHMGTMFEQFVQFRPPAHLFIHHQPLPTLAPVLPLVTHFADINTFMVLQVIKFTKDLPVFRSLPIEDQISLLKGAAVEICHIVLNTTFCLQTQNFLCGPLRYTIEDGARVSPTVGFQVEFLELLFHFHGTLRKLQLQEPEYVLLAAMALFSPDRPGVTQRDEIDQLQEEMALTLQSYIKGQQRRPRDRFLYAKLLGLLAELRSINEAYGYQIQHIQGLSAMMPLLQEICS

Row | Structure (SMILES) | activity change, negative = inhibition [%]
1 | CC(C)C[C@@H]1c2c(O)c(C=O)c(O)c(C=O)c2O[C@]2(C)C=C[C@@H](C(C)C)C[C@H]12 | -3.25
2 | COc1cc2c(c(O)c1O)C(=O)c1c(coc1C)C2=O | 138
3 | CO[C@H]1[C@@H](OC(=O)/C(C)=C\[C@@H]2O[C@@H]2[C@H]2O[C@H]2C)[C@H](O)[C@H](OCC23C[C@@H]4[C@H](C)CC[C@H]4C4(C=O)CC2C=C(C(C)C)C34C(=O)O)O[C@@H]1C (stereo partly drawn) | 25.2
4 | C/C=C/C1C=CC2CC(C)CC(C)C2C1C(=O)CC(=O)NC(CO)C/C=C/CCCCC (stereo not drawn) | 17.7
5 | CC[C@H]1[C@H](C)[C@H](c2cc(OC)c(OC)cc2OC)[C@@H](C)[C@H](c2cc(OC)c(OC)cc2OC)[C@@]12C=C(OC)C(=O)C=C2OC | 112

Each molecule was assayed against Nuclear receptor subfamily 1 group I member 3 (Homo sapiens) (UniProt Q14994) (assay: qHTS for Constitutive Androstane Receptor (CAR) Agonist screened against the NCATS CANVASS Library (AID 1347373;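 further: every well also contained 1.5 µM PK11195 alongside the test compound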; further: potency means the concentration at half of the fitted maximal effect; on activation: 0% is about no effect)). Settings: HepG2-hCAR-CYP2B6 luciferase reporter, ONE-Glo luminescence; series mostly up to 46.1 µM; activation: at the top concentration.
How it was run: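 Cells were plated and allowed to attach for 4hr, then dosed with compound in an 11-point series alongside 1.5uM PK11195. After 24hr at 37C, viability was measured fluorometrically and CAR-driven CYP2B6 reporter luminescence was recorded.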

Row | Structure (SMILES) | activation [%] | Potency
6 | Cc1occ2c1C(=O)c1c(cc(O)c(O)c1O)C2=O | 13 | –
7 | O=C1CC2OCC=C3CN4C5CC3C2[C@@H]2N1c1ccccc1[C@]52C[C@@H]4C1=C[C@H]2C3CC4N(CC[C@@]45c4ccccc4N(C1=O)[C@@H]25)C/C3=C/CO (stereo partly drawn) | – | 11.7 µM (active)
8 | CCC(=O)CCCCC[C@@H]1NC(=O)[C@H]2CCCCN2C(=O)[C@H](C(C)C)NC(=O)[C@H](Cc2cn(OC)c3ccccc23)NC1=O | -30.1 | –
9 | C/C(=C\[C@H](C)C(=O)CCCC1CC(=O)NC(=O)C1)[C@@H]1OC(=O)/C=C/CC/C=C/[C@H](O)[C@@H](O)[C@@H]1C | -8.72 | –
10 | C/C=C(/C)c1c(Cl)c(O)c(C)c2c1Oc1c(Cl)c(O)c(Cl)c(C)c1C(=O)O2 | -2.3 | –
11 | C=CC(CCCCC)C1C(=O)NC(=O)C1C(=O)C1C(/C=C/C)C=CC2CC(C(=O)O)CC(C)C21 (stereo not drawn) | -8.77 | –
12 | C=C1CC[C@@H](O[C@H]2C[C@@](O)([C@H](C)NC(=O)c3[nH]c(C)c(Cl)c3Cl)[C@H](O)[C@@H](C)O2)[C@@H]2C=C[C@H](C)C(/C(O)=C3/C(=O)[C@H](C(C)C)N([C@@H]4O[C@H](C)[C@H](OC(N)=O)[C@H](OC(C)=O)[C@@H]4OC)C3=O)[C@@H]12 (stereo partly drawn) | 5.2 | –
13 | COc1ccc([C@@H]2CC(=O)c3c(cc(O)c(C/C=C(\C)CCC=C(C)C)c3O)O2)cc1 | – | 3.05 µM (active)
14 | O=c1cc(-c2ccc(O)c(O)c2)oc2cc(O[C@@H]3O[C@H](CO)[C@@H](O)[C@H](O)[C@H]3O)cc(O)c12 | 26.8 | –
15 | CC[C@H](C)[C@H]1NC(=O)[C@@H](NC(=O)C(C)C)[C@@H](C)OC(=O)[C@H](COC(=O)CNC(C)=O)NC(=O)[C@@H]([C@@H](C)O)NC(=O)[C@H](Cc2ccccc2)N(C)C(=O)[C@H](c2ccc(OC)cc2)NC1=O (Isobutyryl-T[d(aIle)][Phg(4-OMe)][NMeF][d(aThr)]S([Gly-Ac]); ester 1-C) | -5.39 | –
16 | C[n+]1cc2cc(C(N)=O)[nH]c3c(=N)c(Cl)c(N)c1c23 | 8.71 | –
17 | C/C1=C/[C@@H](C)[C@H](O)[C@@H](O)/C=C/CC/C=C/C(=O)O[C@@H]1[C@H](C)C(=O)CCCC1CC(=O)NC(=O)C1 | 4.31 | –
18 | O[C@H]1c2ccccc2-c2c3c(cc4c2[C@@H]1NCC4)OCO3 | -25.7 | –
19 | CC(C)=CC[C@H]1C[C@@]2(CC=C(C)C)C(=O)[C@](CC=C(C)C)(C(=O)C(C(=O)c3ccccc3)=C2O)C1(C)C | 4.08 | –
20 | C[C@]12CC[C@]3(C1)[C@H](CC2=O)C[C@@H](OC(=O)c1ccccc1)[C@H]1[C@](C)(C(=O)O)CCC[C@@]13C | 4.49 | –
21 | CC(=O)O[C@H]1c2ccccc2-c2c3c(cc4c2[C@@H]1N(C(C)=O)CC4)OCO3 | 10.3 | –
22 | C=C[C@](Cl)(CBr)CCC=C(C)C | -6.44 | –
23 | COc1cc2c(cc1OC)[C@@H](c1ccc3c(c1)OCO3)C(C)C(C)C2=O (stereo partly drawn) | – | 18.6 µM (active)
24 | C[C@H]1C=C[C@H]2CCCC[C@@H]2[C@H]1C(=O)[C@H]1CC2=C(C(=O)O)CCN2C1=O | 7.53 | –
25 | C/C(=C\[C@H](C)C(=O)/C=C/CC1CC(=O)NC(=O)C1)[C@@H]1OC(=O)/C=C/CC/C=C/C[C@@H](O)[C@@H]1C | -9.5 | –
26 | CC(C)[C@]12CC[C@@]3(C)[C@H](C)CC[C@H](O)[C@@]3(CC1)c1cc3c(cc12)[nH]c1ccccc13 | -2.42 | –
27 | C/C=C1/CN2C3CC1C1C=CC(=O)N4c5ccccc5[C@@]3(C[C@@H]2C2=C[C@H]3C5CC6N(CC[C@@]67c6ccccc6N(C2=O)[C@@H]37)C/C5=C/C)[C@H]14 (stereo partly drawn) | -26.7 | –
28 | CC(C)=CCC[C@]12c3cc4c(cc3CC[C@@]1(C)[C@H](C)CC[C@@H]2O)[nH]c1ccccc14 | 9.06 | –
